Measured values: the supplement of paper PMC10849652
Targets with a hit are over-represented here; the source holds about 8,800 in all. About 0.5% of all pairs of compound and target were hits. A number with no mark means an inactive call.

Key:
Test in all cases: log2 fold change, soluble protein after heating vs DMSO (PISA); higher = thermal stabilisation; K562 lysate, 10 uM; active = over 0.2 and 3.5 SD of the protein, either way, in both replicates (recomputed)
[1] = compound: CS(=O)(=O)CCNCc1ccc(-c2ccc3ncnc(Nc4ccc(OCc5cccc(F)c5)c(Cl)c4)c3c2)o1 [lapatinib]
Outline: (§1)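 Log-two fold change in thermal stability relative to solvent controls is reported from duplicates. For each sample, crude K562 extract from dounce-homogenised pellets in PBS pH 7.4 with 1 mM MgCl2, at 1 mg/mL protein, was treated with 10 μM compound for 30 min. Aliquots heated for 3 min across 48°C-58°C were pooled, brought to 0.5% NP-40 at 4°C and cleared at 21,000xg for 90 min. The supernatant was quantified by TMTpro 16plex LC-MS/MS with channel sums equalised.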

[2] = compound: CS(=O)(=O)N1CCN(Cc2cc3nc(-c4cccc5[nH]ncc45)nc(N4CCOCC4)c3s2)CC1 [pictilisib]
Outline: as §1

[3] = compound: C[C@@H](Oc1cc(-c2cnn(C3CCNCC3)c2)cnc1N)c1c(Cl)ccc(F)c1Cl [crizotinib]
Outline: as §1

[4] = compound: C[C@H](C1=CC=C(C=C1)C(=O)NC2=C3C=CNC3=NC=C2)N
Outline: as §1

[5] = compound: C[C@H](Nc1ncnc2nc[nH]c12)c1cc2cccc(Cl)c2c(=O)n1-c1ccccc1 [duvelisib]
Outline: as §1

[6] = compound: Cc1cc(Nc2cc(CN3CCOCC3)c3nc(C)c(Cc4ccc(Cl)cc4F)n3n2)n[nH]1 [gandotinib]
Outline: as §1

[7] = compound: Cc1cc(Nc2cc(N3CCN(C)CC3)nc(Sc3ccc(NC(=O)C4CC4)cc3)n2)n[nH]1 [tozasertib]
Outline: as §1

[8] = compound: Cc1ccc(-n2nc(C(C)(C)C)cc2NC(=O)Nc2ccc(OCCN3CCOCC3)c3ccccc23)cc1 [doramapimod]
Outline: as §1

[9] = compound: Cc1ccc(NC(=O)c2ccc(CN3CC[C@H](N(C)C)C3)c(C(F)(F)F)c2)cc1Nc1nccc(-c2cncnc2)n1 [bafetinib]
Outline: as §1

[10] = compound: Cc1cccc(CC(=O)N2CCc3c2ccc(-c2cn(C)c4ncnc(N)c24)c3F)n1
Outline: as §1

Sequence of UniProt Q9BTX1 (Q9BTX1 whole entry, looked up): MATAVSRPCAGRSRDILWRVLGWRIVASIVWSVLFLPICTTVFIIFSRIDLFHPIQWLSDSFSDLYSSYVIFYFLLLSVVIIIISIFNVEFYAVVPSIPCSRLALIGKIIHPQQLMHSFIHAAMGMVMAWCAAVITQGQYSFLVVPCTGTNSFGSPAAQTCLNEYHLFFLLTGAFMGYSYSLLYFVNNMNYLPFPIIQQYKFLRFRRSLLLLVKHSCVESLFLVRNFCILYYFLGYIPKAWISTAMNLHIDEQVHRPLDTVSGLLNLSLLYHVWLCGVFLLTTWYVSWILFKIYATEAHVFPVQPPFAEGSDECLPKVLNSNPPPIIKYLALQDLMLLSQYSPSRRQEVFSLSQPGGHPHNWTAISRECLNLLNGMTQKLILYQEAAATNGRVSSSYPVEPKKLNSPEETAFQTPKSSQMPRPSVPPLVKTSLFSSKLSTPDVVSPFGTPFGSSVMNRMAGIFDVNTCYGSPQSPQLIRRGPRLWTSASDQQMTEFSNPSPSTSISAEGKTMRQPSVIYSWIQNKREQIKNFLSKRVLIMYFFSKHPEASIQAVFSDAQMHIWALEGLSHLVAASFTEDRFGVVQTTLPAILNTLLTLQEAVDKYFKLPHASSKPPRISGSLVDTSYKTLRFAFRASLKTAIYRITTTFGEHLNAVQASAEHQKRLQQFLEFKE
Sequence of UniProt O15294 (O15294 whole entry, looked up): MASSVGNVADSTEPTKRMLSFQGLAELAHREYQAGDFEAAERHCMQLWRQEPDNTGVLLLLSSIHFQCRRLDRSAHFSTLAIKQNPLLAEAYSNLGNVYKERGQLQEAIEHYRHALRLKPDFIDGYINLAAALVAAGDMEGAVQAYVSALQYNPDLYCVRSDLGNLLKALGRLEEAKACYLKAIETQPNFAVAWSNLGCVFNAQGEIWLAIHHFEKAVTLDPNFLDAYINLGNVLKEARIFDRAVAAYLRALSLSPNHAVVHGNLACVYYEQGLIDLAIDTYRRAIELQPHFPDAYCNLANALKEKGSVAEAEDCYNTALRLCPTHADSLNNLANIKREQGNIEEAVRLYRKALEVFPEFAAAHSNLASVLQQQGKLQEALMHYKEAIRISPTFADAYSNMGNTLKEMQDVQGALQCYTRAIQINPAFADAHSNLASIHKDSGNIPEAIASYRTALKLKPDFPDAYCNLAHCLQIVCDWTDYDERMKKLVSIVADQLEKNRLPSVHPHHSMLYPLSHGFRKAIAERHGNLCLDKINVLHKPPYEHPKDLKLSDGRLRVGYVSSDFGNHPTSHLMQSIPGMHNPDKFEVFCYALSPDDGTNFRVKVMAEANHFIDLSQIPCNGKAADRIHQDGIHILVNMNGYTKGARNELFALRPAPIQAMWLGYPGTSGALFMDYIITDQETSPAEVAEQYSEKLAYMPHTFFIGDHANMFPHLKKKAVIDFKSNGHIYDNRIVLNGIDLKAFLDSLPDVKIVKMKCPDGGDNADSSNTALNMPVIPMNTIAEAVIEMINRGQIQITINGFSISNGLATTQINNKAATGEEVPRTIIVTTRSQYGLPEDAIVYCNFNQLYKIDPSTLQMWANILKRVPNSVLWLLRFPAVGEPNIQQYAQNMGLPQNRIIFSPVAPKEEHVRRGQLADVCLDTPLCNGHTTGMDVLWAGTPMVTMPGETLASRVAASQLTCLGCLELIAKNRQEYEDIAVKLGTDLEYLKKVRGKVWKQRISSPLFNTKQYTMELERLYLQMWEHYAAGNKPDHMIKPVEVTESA
Sequence of UniProt P52948 (P52948 whole entry, looked up): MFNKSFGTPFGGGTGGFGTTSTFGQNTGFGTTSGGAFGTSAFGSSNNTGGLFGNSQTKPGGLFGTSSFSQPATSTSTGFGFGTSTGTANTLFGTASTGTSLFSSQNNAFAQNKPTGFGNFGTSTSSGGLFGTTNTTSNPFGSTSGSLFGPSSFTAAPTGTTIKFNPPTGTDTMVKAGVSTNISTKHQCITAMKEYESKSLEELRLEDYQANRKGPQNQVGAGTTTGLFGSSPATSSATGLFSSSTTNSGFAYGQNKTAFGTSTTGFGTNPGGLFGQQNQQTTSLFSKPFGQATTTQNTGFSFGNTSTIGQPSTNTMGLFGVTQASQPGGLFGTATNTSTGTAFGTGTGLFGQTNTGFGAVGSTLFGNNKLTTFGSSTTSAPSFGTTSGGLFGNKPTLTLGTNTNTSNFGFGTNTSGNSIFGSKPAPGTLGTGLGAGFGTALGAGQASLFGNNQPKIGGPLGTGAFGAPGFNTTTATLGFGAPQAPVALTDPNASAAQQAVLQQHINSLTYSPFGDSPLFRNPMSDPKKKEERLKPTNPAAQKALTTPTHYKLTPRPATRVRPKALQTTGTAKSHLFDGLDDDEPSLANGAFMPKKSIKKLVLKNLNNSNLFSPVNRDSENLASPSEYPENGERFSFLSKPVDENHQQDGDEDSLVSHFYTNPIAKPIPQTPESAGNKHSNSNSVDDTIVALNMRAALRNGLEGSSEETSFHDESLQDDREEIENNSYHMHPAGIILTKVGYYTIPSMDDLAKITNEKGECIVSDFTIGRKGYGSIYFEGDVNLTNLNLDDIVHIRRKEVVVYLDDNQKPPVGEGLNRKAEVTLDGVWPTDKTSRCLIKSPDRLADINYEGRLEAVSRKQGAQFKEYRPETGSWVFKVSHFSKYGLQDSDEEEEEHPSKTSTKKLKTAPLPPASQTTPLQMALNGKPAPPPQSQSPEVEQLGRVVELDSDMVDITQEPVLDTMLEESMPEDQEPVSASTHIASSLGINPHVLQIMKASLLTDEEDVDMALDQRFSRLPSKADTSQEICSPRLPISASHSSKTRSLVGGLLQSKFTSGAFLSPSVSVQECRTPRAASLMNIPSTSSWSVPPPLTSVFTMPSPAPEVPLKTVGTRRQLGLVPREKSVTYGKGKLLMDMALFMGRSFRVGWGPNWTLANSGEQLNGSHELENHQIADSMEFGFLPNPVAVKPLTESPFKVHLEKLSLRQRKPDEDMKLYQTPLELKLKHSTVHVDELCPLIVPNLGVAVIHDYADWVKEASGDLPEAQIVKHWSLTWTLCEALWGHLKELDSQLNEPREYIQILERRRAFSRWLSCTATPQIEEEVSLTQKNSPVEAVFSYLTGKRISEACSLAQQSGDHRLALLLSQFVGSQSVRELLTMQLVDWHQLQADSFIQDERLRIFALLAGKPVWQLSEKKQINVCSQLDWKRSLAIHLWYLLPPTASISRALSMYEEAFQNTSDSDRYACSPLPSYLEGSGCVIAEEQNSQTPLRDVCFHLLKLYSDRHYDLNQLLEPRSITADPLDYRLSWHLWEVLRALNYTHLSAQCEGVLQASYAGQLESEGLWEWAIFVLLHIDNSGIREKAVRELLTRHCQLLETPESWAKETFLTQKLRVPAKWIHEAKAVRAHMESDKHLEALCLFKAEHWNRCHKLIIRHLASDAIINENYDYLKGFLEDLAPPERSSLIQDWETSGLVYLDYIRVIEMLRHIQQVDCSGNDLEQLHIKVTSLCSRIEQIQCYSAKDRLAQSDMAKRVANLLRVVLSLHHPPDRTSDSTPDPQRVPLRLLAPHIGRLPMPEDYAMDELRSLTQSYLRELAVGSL
Sequence of UniProt Q9Y5A7 (Q9Y5A7 whole entry, looked up): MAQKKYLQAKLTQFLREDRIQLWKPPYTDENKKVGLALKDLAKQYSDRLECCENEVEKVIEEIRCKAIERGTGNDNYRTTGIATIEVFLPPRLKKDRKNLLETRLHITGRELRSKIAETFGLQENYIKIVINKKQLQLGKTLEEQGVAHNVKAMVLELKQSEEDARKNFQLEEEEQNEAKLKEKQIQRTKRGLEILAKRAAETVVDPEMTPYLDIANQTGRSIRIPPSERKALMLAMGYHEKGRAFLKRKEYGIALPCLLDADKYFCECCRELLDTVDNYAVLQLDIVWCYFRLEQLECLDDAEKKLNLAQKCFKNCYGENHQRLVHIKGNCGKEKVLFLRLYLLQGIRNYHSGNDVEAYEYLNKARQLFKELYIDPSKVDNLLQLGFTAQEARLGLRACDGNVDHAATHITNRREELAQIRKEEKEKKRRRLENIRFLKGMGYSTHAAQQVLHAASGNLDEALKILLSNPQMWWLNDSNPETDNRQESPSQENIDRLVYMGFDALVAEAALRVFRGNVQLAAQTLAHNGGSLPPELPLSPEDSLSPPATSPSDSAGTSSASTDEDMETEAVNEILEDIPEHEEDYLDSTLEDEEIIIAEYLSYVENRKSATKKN
Sequence of UniProt Q9NTK5 (Q9NTK5 whole entry, looked up): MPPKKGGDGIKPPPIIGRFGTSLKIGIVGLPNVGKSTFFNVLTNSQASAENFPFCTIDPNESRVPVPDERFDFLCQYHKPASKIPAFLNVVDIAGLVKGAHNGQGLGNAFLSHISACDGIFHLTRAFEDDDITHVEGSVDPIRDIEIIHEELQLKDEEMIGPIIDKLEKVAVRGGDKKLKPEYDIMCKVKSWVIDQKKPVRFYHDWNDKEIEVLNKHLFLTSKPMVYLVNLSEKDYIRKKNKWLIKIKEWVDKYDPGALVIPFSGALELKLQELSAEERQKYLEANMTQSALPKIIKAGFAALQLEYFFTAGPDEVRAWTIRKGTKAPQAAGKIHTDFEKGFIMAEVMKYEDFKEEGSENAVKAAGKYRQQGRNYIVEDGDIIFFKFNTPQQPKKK
Sequence of UniProt Q8IVI9 (Q8IVI9 whole entry, looked up): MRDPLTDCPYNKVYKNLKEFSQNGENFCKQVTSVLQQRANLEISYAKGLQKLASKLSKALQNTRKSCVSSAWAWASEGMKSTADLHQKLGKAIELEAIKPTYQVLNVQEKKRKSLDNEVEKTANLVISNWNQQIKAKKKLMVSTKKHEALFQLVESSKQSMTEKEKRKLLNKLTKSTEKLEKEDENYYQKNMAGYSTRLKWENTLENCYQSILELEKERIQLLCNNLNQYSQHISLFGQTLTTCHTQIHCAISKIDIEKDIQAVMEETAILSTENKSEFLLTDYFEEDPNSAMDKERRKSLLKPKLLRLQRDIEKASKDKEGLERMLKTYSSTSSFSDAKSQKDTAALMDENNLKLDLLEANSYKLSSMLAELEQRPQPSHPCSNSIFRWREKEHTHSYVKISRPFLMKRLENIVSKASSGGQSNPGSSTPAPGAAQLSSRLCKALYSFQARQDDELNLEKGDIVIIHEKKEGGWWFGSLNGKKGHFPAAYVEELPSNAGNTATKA

Row | Target | log2 fold change [1] | log2 fold change [2] | log2 fold change [3] | log2 fold change [4] | log2 fold change [5] | log2 fold change [6] | log2 fold change [7] | log2 fold change [8] | log2 fold change [9] | log2 fold change [10]
1 | OLA1 (UniProt Q9NTK5) | -0.009 | 0.013 | -0.005 | -0.088 | 0.007 | -0.035 | 0.025 | 0.018 | 0.024 | 0.052
2 | NELFCD (UniProt Q8IXH7) | -0.035 | -0.048 | -0.043 | 0.074 | 0.017 | -0.087 | -0.025 | 0.045 | -0.105 | -0.029
3 | MRPL51 (UniProt Q4U2R6) | -0.051 | -0.016 | 0.056 | -0.201 | -0.004 | 0.058 | 0.083 | -0.247 | 0.02 | 0.091
4 | MRPL53 (UniProt Q96EL3) | 0.022 | -0.004 | 0.031 | 0.079 | 0 | -0.04 | 0.016 | 0.009 | 0.005 | 0.012
5 | MT-CYB (UniProt P00156) | -0.054 | -0.025 | -0.126 | -0.856 (active) | 0.094 | 0.568 (active) | -0.074 | -0.05 | 0.05 | 0.385
6 | NOSTRIN (UniProt Q8IVI9) | -0.022 | -0.011 | 0.06 | 0.017 | 0.047 | -0.047 | 0.058 | -0.03 | -0.078 | -0.012
7 | NF1 (UniProt P21359) | -0.034 | -0.022 | -0.075 | -0.031 | -0.001 | -0.108 | -0.014 | -0.009 | -0.041 | 0.049
8 | MYOM1 (UniProt P52179) | 0.099 | 0.009 | 0.054 | -0.082 | -0.02 | 0.065 | -0.137 | -0.436 | -0.252 | 0.05
9 | NUF2 (UniProt Q9BZD4) | -0.002 | -0.028 | -0.024 | -0.023 | -0.019 | -0.103 | 0.023 | 0.008 | -0.087 | 0.053
10 | NUDT4 isoform 2 (UniProt Q9NZJ9) | -0.002 | 0.006 | -0.018 | -0.055 | -0.013 | 0.061 | 0.065 | -0.009 | -0.006 | 0.011
11 | NNT (UniProt Q13423) | -0.047 | -0.046 | 0.03 | 0.013 | 0.039 | -0.445 (active) | -0.014 | 0.011 | -0.006 | 0.003
12 | NUB1 (UniProt Q9Y5A7) | -0.002 | -0.022 | 0.012 | 0.009 | -0.004 | 0.011 | 0.027 | -0.023 | -0.047 | -0.002
13 | OGT (UniProt O15294) | -0.006 | -0.038 | -0.038 | -0.016 | -0.016 | -0.086 | 0.016 | 0.009 | -0.011 | -0.029
14 | NEDD8 (UniProt Q15843) | 0.04 | 0.028 | 0.041 | 0.19 | 0.019 | -0.062 | 0.06 | -0.049 | -0.117 | -0.107
15 | NUP98 (UniProt P52948) | 0.007 | -0.041 | 0.017 | -0.014 | -0.04 | 0.01 | -0.033 | -0.024 | -0.024 | 0.043
16 | OCRL (UniProt Q01968) | 0.008 | -0.029 | -0.047 | -0.029 | -0.013 | -0.009 | 0 | 0.033 | 0.001 | 0.047
17 | MTA2 (UniProt O94776) | -0.003 | 0.017 | 0 | 0.013 | 0 | -0.033 | -0.016 | 0.031 | -0.009 | 0.021
18 | NOB1 (UniProt Q9ULX3) | 0.027 | 0.01 | -0.019 | 0.283 (active) | -0.033 | -0.084 | 0.011 | -0.023 | -0.041 | -0.048
19 | PANK1 (UniProt Q8TE04) | -0.008 | 0.151 | -0.018 | 0.106 | 0.099 | -0.31 (active) | 0.069 | 0.041 | -0.062 | -0.253
20 | OSBPL6 isoform 5 (UniProt Q9BZF3) | 0.077 | 0.008 | 0.367 (active) | -0.003 | -0.003 | 0.033 | 0.036 | 0.005 | 0.32 | 0.004
21 | NDUFS1 isoform 2 (UniProt P28331) | 0.023 | -0.014 | 0.034 | 0.009 | -0.01 | -0.006 | 0.03 | 0.024 | -0.013 | -0.006
22 | PAXBP1 (UniProt Q9Y5B6) | 0.002 | -0.077 | -0.027 | -0.037 | -0.008 | -0.029 | 0.012 | 0.038 | -0.024 | 0.002
23 | MSH6 (UniProt P52701) | -0.004 | -0.005 | -0.076 | -0.003 | 0.014 | -0.087 | 0.013 | 0.037 | -0.051 | 0.022
24 | NDC1 (UniProt Q9BTX1) | -0.087 | -0.012 | -0.027 | -0.333 (active) | -0.044 | 0.185 | -0.01 | -0.001 | -0.066 | 0.296 (active)
25 | MVB12A (UniProt Q96EY5) | 0.012 | -0.027 | -0.025 | 0 | -0.04 | -0.031 | -0.046 | 0.012 | -0.015 | -0.031
26 | NCAPH2 (UniProt Q6IBW4) | -0.075 | -0.023 | -0.04 | -0.01 | -0.03 | -0.052 | 0.058 | -0.051 | -0.036 | 0.185
27 | PAIP2 (UniProt Q9BPZ3) | 0.013 | -0.036 | 0.021 | -0.008 | -0.04 | 0.022 | 0.035 | 0.043 | 0.073 | 0.02
28 | MYO1C (UniProt O00159) | -0.078 | 0.007 | -0.09 | 0.027 | 0.075 | -0.036 | 0.014 | 0.065 | 0.068 | -0.023
29 | NUSAP1 (UniProt Q9BXS6) | -0.004 | -0.018 | 0.045 | -0.334 (active) | -0.022 | 0.141 | -0.001 | -0.011 | 0.008 | 0.217 (active)
